In the supplement of paper PMC11732987, “Enantioselective OTUD7B fragment discovery through chemoproteomics screening and high-throughput optimisation” (Communications Chemistry, 2025):

Columns and labels:
Assay in all cases: log2 ratio of Biotin-Ahx-Ub-VS probe labelling (fragment/DMSO); higher = less target engagement (more negative = stronger competition), active = hit call of the paper (q ≤ 0.05, log2 ratio ≤ -1)
Conditions in all cases: compound concentration: 200 uM; treatment time: 3 h
USP42 = target: T1, USP42 (UniProt Q9H9J4)
T1 sequence (whole entry): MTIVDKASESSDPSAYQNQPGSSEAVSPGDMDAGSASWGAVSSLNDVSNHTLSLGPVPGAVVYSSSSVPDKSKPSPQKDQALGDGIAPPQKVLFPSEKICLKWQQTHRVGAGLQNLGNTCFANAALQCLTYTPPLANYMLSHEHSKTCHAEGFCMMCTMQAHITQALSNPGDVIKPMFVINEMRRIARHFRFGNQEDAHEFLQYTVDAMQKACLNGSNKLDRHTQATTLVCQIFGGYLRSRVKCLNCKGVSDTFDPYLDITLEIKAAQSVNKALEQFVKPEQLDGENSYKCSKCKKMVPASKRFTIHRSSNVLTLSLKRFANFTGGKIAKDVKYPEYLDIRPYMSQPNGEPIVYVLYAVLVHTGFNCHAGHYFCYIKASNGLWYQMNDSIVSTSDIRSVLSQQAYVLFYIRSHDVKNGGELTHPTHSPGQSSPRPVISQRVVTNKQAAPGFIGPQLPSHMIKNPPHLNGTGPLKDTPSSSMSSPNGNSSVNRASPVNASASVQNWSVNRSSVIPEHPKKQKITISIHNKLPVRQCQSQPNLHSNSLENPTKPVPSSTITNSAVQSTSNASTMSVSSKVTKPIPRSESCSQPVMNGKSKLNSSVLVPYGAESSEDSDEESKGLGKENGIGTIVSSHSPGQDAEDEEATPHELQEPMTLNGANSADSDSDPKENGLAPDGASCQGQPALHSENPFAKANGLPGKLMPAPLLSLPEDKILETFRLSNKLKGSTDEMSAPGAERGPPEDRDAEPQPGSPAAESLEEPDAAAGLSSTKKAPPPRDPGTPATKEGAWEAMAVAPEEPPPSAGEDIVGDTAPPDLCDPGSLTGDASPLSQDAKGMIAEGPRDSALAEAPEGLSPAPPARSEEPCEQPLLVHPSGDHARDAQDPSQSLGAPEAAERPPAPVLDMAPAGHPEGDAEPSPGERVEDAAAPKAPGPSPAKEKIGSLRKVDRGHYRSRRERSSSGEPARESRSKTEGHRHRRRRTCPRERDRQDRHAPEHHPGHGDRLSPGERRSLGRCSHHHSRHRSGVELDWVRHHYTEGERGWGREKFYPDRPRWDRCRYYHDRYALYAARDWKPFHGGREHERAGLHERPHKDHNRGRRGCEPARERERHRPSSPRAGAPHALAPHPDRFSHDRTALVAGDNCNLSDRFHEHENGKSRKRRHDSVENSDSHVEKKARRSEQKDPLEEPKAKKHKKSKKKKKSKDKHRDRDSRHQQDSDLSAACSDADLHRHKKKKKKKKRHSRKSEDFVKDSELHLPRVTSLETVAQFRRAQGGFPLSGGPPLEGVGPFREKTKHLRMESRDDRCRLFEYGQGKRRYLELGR
Method in brief: (§1)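 Triplicate samples of HEK293T lysate, 495 µg each, received fragment at 200 µM or vehicle for 3 h, followed by Biotin-Ahx-Ub-VS (0.5 µM final) for 1 h. After NeutrAvidin enrichment of labelled DUBs and LysC/trypsin digestion, peptides were run by diaPASEF LC-MS/MS. The values are average log2 fragment/vehicle ratios from global-median-normalised Spectronaut label-free quantities, tested by unpaired t-test on proteins having ≥2 unique peptides.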

USP46 = USP46 (UniProt P62068)
Sequence of USP46 (P62068 whole entry): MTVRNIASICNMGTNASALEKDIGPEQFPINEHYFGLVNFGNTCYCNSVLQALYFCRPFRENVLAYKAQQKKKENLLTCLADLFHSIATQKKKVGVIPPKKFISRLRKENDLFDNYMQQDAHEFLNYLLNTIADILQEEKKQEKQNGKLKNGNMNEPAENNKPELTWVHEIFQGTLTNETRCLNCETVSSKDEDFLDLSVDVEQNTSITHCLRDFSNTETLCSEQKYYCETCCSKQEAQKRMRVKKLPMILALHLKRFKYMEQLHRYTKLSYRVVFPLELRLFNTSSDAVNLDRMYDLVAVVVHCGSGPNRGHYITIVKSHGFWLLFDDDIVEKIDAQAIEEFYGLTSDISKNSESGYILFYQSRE
Method in brief: as §1

USP47 = target: T2, USP47 (UniProt Q96K76)
T2 sequence (whole entry): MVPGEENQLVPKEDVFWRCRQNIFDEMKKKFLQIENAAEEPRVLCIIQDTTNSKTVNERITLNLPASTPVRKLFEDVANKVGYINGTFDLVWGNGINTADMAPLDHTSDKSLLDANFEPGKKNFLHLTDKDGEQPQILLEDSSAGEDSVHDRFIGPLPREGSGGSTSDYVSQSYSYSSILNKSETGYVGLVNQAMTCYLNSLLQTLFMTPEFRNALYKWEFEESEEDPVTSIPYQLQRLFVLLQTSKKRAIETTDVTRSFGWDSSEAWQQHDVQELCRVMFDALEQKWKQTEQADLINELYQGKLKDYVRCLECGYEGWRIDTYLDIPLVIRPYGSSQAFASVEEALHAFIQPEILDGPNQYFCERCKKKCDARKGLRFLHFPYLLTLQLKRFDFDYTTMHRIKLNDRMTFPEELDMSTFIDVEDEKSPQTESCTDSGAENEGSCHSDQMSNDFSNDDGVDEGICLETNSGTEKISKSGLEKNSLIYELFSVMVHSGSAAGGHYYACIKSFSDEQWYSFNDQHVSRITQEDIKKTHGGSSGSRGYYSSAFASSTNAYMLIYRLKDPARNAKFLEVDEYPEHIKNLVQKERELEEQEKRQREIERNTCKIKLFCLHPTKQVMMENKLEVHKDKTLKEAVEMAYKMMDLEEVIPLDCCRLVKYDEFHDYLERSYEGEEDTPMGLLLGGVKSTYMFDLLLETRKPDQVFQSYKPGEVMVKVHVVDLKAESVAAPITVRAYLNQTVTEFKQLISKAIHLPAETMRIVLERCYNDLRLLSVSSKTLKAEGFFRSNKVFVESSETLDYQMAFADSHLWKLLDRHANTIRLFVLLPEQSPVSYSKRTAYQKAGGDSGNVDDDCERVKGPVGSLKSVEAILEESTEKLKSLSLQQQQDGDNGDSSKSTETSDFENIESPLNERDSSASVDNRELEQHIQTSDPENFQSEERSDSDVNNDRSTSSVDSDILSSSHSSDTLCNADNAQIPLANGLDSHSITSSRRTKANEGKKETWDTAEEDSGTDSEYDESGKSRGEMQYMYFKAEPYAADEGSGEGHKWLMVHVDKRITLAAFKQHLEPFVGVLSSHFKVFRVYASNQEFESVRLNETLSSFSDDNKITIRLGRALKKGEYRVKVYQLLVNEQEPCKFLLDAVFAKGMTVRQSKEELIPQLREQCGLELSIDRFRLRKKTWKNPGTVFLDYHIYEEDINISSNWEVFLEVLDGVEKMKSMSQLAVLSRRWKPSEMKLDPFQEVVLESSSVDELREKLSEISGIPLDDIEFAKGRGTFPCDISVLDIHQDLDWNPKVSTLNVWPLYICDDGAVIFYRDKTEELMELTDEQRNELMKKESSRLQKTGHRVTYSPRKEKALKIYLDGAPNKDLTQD
Method in brief: as §1

USP48 = target: T3, USP48 (UniProt Q86UV5)
T3 sequence (whole entry): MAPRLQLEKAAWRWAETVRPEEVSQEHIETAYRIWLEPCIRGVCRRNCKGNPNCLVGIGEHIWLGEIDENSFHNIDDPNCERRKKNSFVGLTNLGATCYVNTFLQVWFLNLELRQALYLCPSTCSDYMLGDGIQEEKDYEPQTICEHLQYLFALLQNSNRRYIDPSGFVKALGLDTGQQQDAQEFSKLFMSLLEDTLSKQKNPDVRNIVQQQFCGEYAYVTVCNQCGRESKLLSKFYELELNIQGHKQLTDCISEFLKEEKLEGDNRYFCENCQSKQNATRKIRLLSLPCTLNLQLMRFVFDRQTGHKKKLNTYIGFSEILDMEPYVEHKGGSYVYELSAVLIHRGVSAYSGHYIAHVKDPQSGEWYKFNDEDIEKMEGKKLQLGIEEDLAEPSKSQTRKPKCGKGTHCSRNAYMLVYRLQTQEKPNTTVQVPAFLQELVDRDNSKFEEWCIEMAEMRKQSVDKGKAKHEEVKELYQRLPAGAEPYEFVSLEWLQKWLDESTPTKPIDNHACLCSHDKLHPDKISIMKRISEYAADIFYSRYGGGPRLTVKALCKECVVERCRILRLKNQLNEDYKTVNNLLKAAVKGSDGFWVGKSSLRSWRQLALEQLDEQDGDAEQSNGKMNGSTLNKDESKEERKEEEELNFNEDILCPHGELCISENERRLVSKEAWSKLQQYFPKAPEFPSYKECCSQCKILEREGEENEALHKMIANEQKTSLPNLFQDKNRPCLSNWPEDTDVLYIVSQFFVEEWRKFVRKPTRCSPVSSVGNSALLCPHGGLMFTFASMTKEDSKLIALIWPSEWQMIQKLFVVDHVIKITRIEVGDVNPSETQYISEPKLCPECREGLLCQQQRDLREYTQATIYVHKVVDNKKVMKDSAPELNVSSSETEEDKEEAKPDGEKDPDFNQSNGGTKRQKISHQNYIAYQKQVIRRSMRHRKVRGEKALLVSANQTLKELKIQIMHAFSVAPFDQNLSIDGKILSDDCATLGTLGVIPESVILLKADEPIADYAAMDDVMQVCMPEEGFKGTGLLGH
Method in brief: as §1

USP5 = target: T4, USP5 (UniProt P45974)
T4 sequence (whole entry): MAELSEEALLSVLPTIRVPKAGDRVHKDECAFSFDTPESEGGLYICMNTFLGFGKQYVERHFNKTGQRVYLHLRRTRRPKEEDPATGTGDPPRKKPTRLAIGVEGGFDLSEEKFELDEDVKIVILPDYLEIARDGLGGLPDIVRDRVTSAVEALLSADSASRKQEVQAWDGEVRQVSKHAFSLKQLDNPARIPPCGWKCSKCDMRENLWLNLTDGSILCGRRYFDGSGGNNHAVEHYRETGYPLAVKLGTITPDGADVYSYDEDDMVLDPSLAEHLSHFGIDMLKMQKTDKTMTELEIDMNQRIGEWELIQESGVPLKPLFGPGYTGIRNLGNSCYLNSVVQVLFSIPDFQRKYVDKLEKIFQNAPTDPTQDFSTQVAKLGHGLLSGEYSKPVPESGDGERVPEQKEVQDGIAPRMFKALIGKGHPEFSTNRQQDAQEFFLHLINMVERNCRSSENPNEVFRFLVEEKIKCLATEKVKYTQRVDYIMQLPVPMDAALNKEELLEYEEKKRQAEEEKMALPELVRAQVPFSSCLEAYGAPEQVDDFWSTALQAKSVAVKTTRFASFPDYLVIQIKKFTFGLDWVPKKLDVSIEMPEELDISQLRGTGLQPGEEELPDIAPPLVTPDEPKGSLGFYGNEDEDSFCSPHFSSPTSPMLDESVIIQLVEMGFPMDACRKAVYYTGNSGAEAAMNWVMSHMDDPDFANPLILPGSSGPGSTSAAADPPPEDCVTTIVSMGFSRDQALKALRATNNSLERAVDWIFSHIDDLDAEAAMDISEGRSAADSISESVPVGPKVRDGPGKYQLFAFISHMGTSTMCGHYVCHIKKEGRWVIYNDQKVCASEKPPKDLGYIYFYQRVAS
Method in brief: as §1

USP54 = USP54 (UniProt Q70EL1)
Sequence of USP54 (Q70EL1 whole entry): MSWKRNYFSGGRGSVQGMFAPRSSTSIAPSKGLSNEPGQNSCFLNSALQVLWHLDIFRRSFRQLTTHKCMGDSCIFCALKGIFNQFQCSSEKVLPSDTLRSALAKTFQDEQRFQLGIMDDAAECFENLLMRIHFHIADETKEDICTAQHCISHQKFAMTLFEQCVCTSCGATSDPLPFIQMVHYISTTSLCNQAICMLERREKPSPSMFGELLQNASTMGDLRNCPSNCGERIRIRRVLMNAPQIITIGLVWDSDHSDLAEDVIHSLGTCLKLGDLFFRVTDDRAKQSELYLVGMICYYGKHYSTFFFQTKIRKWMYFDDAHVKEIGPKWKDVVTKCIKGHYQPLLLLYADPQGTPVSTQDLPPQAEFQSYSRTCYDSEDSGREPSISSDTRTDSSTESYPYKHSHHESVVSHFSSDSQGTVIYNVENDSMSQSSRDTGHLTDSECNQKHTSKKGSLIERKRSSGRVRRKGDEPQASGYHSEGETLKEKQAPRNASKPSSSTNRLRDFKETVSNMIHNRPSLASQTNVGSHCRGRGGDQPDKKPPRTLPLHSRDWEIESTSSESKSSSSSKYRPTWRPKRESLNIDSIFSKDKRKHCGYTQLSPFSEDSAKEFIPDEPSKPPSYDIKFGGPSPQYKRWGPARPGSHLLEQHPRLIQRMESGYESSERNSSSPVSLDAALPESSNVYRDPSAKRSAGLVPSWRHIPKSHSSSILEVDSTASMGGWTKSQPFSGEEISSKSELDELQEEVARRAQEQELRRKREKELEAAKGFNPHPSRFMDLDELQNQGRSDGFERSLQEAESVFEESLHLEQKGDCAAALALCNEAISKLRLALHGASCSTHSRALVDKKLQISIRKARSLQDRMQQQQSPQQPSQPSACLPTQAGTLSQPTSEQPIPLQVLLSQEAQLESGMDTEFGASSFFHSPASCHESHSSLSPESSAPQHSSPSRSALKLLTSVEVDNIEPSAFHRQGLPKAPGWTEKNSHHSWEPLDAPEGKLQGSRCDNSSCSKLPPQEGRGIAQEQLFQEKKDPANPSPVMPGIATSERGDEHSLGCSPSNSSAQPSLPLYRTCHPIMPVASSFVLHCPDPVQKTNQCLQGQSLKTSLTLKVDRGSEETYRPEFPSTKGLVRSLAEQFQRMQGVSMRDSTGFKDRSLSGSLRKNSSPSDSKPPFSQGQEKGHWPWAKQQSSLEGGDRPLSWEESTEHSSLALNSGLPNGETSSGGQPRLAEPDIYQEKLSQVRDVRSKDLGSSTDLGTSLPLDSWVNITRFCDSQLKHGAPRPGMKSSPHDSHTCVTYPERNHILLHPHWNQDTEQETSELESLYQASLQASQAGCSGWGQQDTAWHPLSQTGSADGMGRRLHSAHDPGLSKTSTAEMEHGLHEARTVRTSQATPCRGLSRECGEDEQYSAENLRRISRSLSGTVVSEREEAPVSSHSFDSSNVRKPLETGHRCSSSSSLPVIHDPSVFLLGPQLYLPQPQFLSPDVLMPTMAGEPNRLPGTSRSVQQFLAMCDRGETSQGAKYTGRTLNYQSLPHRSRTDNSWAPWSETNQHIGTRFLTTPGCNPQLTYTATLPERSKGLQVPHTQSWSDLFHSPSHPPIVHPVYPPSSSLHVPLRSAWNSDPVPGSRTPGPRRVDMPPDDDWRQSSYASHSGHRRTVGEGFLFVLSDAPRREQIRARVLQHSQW
Method in brief: as §1

USP7 = USP7 (UniProt Q93009)
Sequence of USP7 (Q93009 whole entry, looked up): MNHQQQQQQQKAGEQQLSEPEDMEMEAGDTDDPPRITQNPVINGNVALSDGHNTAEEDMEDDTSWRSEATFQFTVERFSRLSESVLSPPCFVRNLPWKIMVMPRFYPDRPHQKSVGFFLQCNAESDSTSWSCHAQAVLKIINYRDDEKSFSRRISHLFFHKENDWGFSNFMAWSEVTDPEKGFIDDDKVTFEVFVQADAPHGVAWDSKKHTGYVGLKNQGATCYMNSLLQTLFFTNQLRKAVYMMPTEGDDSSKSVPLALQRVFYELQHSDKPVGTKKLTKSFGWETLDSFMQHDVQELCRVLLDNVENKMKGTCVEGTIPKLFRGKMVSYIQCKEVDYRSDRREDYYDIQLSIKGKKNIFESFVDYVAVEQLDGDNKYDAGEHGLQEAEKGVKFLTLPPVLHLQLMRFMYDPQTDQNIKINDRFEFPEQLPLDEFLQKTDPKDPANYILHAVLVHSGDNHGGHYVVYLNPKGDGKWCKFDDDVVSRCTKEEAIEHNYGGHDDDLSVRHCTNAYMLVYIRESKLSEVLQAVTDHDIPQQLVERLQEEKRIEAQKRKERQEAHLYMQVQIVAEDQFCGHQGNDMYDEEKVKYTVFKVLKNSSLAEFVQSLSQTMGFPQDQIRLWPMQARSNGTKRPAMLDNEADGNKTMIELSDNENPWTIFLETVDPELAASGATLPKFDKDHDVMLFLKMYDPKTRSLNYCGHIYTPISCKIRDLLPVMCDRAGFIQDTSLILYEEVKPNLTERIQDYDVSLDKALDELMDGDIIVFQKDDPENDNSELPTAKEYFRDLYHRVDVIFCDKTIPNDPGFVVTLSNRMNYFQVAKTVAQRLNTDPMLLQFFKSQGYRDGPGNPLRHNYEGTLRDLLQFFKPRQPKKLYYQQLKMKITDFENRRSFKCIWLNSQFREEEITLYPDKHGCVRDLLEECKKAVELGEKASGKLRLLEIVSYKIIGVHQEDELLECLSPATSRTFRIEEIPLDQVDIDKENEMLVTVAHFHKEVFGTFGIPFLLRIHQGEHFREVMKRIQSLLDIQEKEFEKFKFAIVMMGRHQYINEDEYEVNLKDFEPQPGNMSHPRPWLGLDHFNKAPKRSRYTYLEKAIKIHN
Method in brief: as §1

USP8 = target: T5, USP8 (UniProt P40818)
T5 sequence (whole entry): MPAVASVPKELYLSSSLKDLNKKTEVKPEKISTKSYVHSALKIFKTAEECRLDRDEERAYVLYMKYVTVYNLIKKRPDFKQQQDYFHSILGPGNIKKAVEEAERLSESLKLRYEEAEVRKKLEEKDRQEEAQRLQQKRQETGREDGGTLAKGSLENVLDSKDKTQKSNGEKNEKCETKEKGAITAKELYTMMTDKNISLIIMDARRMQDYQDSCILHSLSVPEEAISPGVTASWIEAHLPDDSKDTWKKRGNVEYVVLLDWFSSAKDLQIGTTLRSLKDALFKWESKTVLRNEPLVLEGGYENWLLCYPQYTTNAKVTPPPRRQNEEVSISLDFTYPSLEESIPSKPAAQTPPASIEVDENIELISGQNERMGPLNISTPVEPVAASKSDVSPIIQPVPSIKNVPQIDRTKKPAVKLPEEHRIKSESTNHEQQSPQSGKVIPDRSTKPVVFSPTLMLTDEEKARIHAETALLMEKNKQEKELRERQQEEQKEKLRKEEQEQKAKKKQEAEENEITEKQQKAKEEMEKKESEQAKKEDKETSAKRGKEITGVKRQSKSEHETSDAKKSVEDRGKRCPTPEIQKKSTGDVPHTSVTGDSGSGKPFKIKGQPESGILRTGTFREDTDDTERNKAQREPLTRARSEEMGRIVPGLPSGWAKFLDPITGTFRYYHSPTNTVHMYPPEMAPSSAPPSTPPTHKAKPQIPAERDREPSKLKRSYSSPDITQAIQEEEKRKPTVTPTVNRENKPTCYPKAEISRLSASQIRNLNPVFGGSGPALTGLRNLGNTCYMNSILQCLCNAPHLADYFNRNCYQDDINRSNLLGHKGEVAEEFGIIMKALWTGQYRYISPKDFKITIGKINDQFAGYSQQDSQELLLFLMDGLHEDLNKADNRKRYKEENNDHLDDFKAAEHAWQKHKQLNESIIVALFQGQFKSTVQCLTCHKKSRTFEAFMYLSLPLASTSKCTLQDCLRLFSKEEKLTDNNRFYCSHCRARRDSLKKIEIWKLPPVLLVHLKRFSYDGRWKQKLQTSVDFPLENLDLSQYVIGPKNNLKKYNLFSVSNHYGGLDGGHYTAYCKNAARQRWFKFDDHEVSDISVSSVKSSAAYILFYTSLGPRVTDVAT
Method in brief: as §1

USP9X = USP9X (UniProt Q93008)
Method in brief: as §1

UniProt O00487 = target: UniProt O00487
Sequence of UniProt O00487 (O00487 whole entry): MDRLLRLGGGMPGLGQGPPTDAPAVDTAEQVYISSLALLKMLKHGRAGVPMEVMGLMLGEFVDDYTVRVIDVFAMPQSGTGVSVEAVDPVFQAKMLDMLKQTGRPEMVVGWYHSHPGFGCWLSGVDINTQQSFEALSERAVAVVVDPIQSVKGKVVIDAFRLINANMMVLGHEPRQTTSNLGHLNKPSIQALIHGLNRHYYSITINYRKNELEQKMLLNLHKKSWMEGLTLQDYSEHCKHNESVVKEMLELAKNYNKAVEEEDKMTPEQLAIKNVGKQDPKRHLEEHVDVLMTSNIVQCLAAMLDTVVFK
Method in brief: as §1

Measured: log2 ratio of Biotin-Ahx-Ub-VS probe labelling

O=C(CCl)N1CCC(C(=O)N2CCCCCC2)CC1
inactive: USP42 0.671 | USP46 -0.142 | USP47 -0.239 | USP48 -0.0351 | USP5 0.0959 | USP54 0.452 | USP7 -0.714 | USP8 -0.0368 | USP9X -0.297 | UniProt O00487 -0.112
